High-throughput results: PubChem BioAssay, National Center for Advancing Translational Sciences (NCATS)
In the library only some 2.5% were active in any assay of this set; here they are far more common.
Cruzain inh noDet: qHTS Assay for Promiscuous and Specific Inhibitors of Cruzain (without detergent); purified cruzain, Z-FR-AMC fluorescence, no detergent; Potency, µM, inactives show max response, negative = inhibition, most hits filed as inhibitors; 200,000 tested, 2.3% active; AID 1476, 2009;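 also: plate controls were enzyme without inhibitor for no effect and buffer without enzyme for full effect; nearly all actives have a fitted effect of over 40% in size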
Target sequence (P25779 123-467 limits assumed): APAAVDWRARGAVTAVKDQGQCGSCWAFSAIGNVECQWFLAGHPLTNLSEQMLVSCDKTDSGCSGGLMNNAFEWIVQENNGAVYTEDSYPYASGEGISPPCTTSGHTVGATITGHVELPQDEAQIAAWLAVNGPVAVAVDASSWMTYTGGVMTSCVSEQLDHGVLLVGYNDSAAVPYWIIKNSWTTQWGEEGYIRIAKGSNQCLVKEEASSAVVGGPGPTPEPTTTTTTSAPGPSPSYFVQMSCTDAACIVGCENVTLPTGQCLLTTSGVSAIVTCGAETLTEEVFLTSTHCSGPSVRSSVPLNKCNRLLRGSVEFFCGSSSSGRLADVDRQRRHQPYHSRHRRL
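Detergent-free condition (0.00005% Triton X-100) in acetate buffer pH 5.5 with DTT. 1.5 nM enzyme and compound were pre-mixed 15 min, then 2 uM Z-FR-AMC substrate added; reaction progress from fluorescence change between first and third reads (60 s).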
Cruzain inh Det: qHTS Assay for Promiscuous and Specific Inhibitors of Cruzain (with detergent) | 200,000 tested, 0.43% active | purified cruzain, Z-FR-AMC fluorescence, 0.01% Triton | Potency, µM, inactives show max response, negative = inhibition, actives largely listed as inhibitors;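 also: plate controls were neutral wells for no effect and buffer without enzyme for full effect; nearly all actives have a fitted effect of over 40% in size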
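Detergent-containing run (0.01% Triton X-100) in acetate buffer pH 5.5 with 5 mM DTT: enzyme at 1.5 nM final, 15 min compound preincubation at room temperature, then 2 uM Z-FR-AMC substrate. Activity taken as 60 s fluorescence increase at 360/450 nm.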
Papain inh: qHTS Assay for Inhibitors of Papain: Counterscreen for Cruzain Assay | purified papain, Z-FR-AMC fluorescence cleavage | AID 2161, 2009 | Potency, µM, for inactives: max response, negative = inhibition, most hits filed as inhibitors | shares compounds with Cruzain inh Det | 410 tested, 41% active;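 also: 0% = no-compound wells and -100% = no-enzyme wells; nearly all actives have a fitted effect of over 35% in size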
Target sequence (P00784 whole entry, looked up): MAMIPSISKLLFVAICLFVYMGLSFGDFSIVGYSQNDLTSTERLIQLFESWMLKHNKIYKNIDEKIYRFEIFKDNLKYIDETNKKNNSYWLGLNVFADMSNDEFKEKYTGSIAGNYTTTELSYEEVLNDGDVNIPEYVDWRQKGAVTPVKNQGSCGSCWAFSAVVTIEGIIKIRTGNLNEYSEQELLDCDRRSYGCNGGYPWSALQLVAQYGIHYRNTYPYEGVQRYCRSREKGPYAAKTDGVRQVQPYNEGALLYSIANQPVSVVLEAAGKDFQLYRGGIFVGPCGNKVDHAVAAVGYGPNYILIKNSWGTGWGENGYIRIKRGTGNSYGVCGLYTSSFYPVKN
An asterisk follows results filed as active; ? = inconclusive; nt = no result given; ! = not active in a repeat. Calls follow the shape of the dose curve; as a rule, active = well fitted curve in the direction sought with a large enough effect; inconclusive = small, poorly fitted or top-dose-only effect, or another doubt; inactive = no such curve, though single readings can be large; an effect the other way counts as inactive or inconclusive. Potency is read from the fitted curve at half-maximal effect.

SMILES	Cruzain inh noDet	Cruzain inh Det	Papain inh
O=C1SC(SCc2ccccc2)=N/C1=C\c1ccco1	-4%	-7%	nt
O=C(c1ccccc1)[C@H](Nc1ccc2ccccc2c1)c1ccccc1	-5%	-5%	nt
COc1cc2c(cc1NC(=O)COc1cc(C)cc(C)c1)oc1ccccc12	5%	0%	nt
C=CCN(CC=C)S(=O)(=O)c1ccc(NC(=S)NC(=O)c2ccc(-c3ccccc3)cc2)cc1	-8%	1%	nt
CC(/C=N/NC(=O)c1cc(-c2ccccc2)nc2ccccc12)=C\c1ccco1	?	-9%	nt
Cc1ccc(O)c(C(CC(=O)NCC2(c3ccccc3)CCCC2)c2ccccc2)c1 (configuration not stated)	-11%	-8%	nt
N#CC(C(=O)NC1CCCCC1)c1nc2ccccc2nc1N1CCOCC1 (configuration not stated)	1%	2%	nt
CC(=O)c1ccc(N2C(=O)N(CC(=O)c3ccc(C)cc3)c3ccccc3S2(=O)=O)cc1	?	0%	nt
CC[C@H]1C(c2ccccc2)=NN(c2ccccc2)[C@@H]1CO	?	-8%	nt
Cc1cc(C)c(S(=O)(=O)NCc2csc(-c3ccccc3)n2)c(C)c1	5%	-10%	nt
CC1(C)Cc2c(C#N)c(N3CCN(C(=O)c4ccco4)CC3)nc(-c3ccco3)c2CS1	16µM*	28µM*	3.5µM*
O=C(NCC(c1cccnc1)N1CCN(Cc2ccccc2)CC1)C(=O)Nc1cccc(F)c1 (configuration not stated)	-10%	0%	nt
C(/Oc1ccccc1)=C1\Nn2c(nnc2-c2cc(-c3ccccc3)n[nH]2)S1	nt	nt	11%
O=C(Nc1ccc(O)c(-c2nc3ccccc3o2)c1)C1(c2ccc([N+](=O)[O-])cc2)CCCC1	4µM*	-3%	13%
O=C(COC(=O)CNC(=O)C1CCCCC1)NC1CC1	nt	nt	25µM*
N#Cc1nc(Nc2cccc([N+](=O)[O-])c2)nc(NC2CCCC2)n1	nt	nt	2.8µM*
CCN(CC)c1ccc(-c2nc(-c3ccccc3C)no2)cc1[N+](=O)[O-]	6%	-12%	nt
COc1cc(C2c3cc4c(cc3C(OC3OC5COC(C)O[C@@H]5C(O)C3O)C3COC(=O)C23)OCO4)cc(OC)c1O (some centres not stated)	-11%	-1%	nt
CCOC(=O)c1sc2ccccc2c1S(=O)(=O)NCc1ccccc1OC	-7%	-7%	nt
CCOc1ccc(OCC)c(NS(=O)(=O)c2c(C(=O)N3CCCCCC3)c(C)n(C)c2C)c1	?	-4%	nt
CCCCOc1ccc(C(=O)Nc2cccc(-c3nc4cccnc4s3)c2)cc1	7%	-4%	nt
COc1ccc(-c2nn(-c3ccccc3)cc2/C=N/NC(=O)c2cccc(S(=O)(=O)Nc3ccccc3Cl)c2)cc1	7.9µM*	-6%	nt
CCCNc1nc(C#N)nc(Nc2ccccc2)n1	nt	nt	1µM*
CCSc1nnc(NC(=O)CSc2nc3c(c(=O)n2-c2ccccc2OC)SCC3)s1	-28%	28µM*	nt
NC(=O)SCC(=O)Nc1ccc2ncccc2c1	7%	-2%	nt
SMILES	Cruzain inh noDet	Cruzain inh Det	Papain inh
Cc1nc2c(=O)n(C)c(=O)nc-2n(C)n1	0.5µM*	1µM*	-1%
O=C(COC(=O)CNC(=O)C1CCCCC1)Nc1ccc2ccccc2c1	7.9µM*	4.5µM*	-14%
Cc1nn(-c2nc3ccccc3s2)c(N)c1Sc1ccc(F)cc1	13µM*	7%	nt
Cc1nn(-c2ccccc2)c(Cl)c1/C=C1/C(=N)N2N=C(C(C)C)SC2=NC1=O	?	-6%	nt
Cc1ccc(C(=O)NC(=S)Nc2ccc(-c3cc4ccccc4oc3=O)cc2)c(C)c1	?	-1%	nt
CCOC(=O)c1sc(NC(=O)C(OC(C)=O)c2ccccc2)nc1C (configuration not stated)	-2%	-17%	nt
CCOCCCn1c(=N)c(C(=O)NCC2CCCO2)cc2c(=O)n3cc(C)ccc3nc21 (configuration not stated)	?	1%	nt
Cc1cc(C)cc(NC(=O)CN(c2cccc(C)c2C)S(=O)(=O)c2ccccc2)c1	?	-7%	nt
O=C(/C=C/c1ccccc1)Nn1c(-c2cccs2)nc2ccccc2c1=O	?	-8%	nt
CCOc1ccccc1NC(=O)c1nc[nH]c1C(=O)Nc1ccccc1OCC	-5%	3%	nt
Cc1cc(C=C(C#N)C#N)c(C)n1-c1ccccc1	-1%	-1%	nt
N#Cc1ccc(NC(=O)COC(=O)CNC(=O)C2CCCCC2)cc1	4µM*	4µM*	-17%
CC(=O)c1ccc(NC(=O)COC(=O)CCC(=O)c2cccs2)cc1	-1%	-1%	nt
Cc1cc(C)c2c(-n3cccc3)c(C(=O)NCCc3ccc(Cl)cc3)sc2n1	22%	4%	nt
COc1ccc(N2C(=O)CSC23C(=O)N(Cc2ccccc2F)c2ccccc23)cc1Cl (configuration not stated)	?	-8%	nt
Cc1ccc(C)c(Cn2cnc3ccccc3c2=O)c1	2%	-3%	nt
COc1ccc(CCNCc2c(C(=O)O)c(C)n(Cc3cccc(Cl)c3)c2C)c(OC)c1OC	18%	-1%	nt
CC(/C=C1\SC(=S)N(NC(=O)c2ccccc2C)C1=O)=C\c1ccccc1	?	-6%	nt
Cc1ccc(S(=O)(=O)N[C@@H](Cc2ccccc2)C(=O)CCl)cc1	3.2µM*	7.1µM*	16µM*!
COc1ccc(OC)c(NC(=O)c2nnn(CC(=O)Nc3ccc(C(C)C)cc3)c2N)c1	-24%	-5%	nt
Cc1ccc2nc(COc3ccccc3NC(=O)c3ccccc3F)cc(=O)n2c1	-12%	3%	nt
C=Cn1ccnc1P(=S)(c1ccc2c(c1)c1ccccc1n2CC)c1nccn1C=C	?	-4%	6%
CCOc1ccccc1N(CC)C(=O)c1cc2c(=O)[nH]c3ccc(C)cc3c2s1	0%	-1%	nt
c1ccc(-c2ccc(Oc3cc(N4CCOCC4)nc(-c4ccccc4)n3)cc2)cc1	10µM*	4%	nt
O=c1cnc2cncnc2n1Cc1ccccc1	-7%	0%	nt
SMILES	Cruzain inh noDet	Cruzain inh Det	Papain inh
CC(=O)Nc1ccc(/C=C/C(=O)c2ccc(-n3nncc3-c3ccccc3)cc2)cc1	nt	nt	-6%
CCOc1ccc(Cl)cc1S(=O)(=O)N1CCN(c2ccc(F)cc2)CC1	0%	-4%	nt
Cc1c(C(=O)N2CCCCCC2)c(S(=O)(=O)N(Cc2ccccc2)C(C)(C)C)c(C)n1C	?	-2%	nt
COc1ccc(OCCn2cc(/C=N/NC(=O)c3ccncc3)c3ccccc32)cc1	?	-8%	nt
COc1cccc(NC(=O)CCC(=O)N2Cc3ccccc3Oc3ncccc32)c1	0%	-2%	nt
CCOC(=O)N1CCN(C(=O)CN(c2cc(Cl)ccc2OC)S(=O)(=O)c2ccccc2)CC1	?	3%	nt
COc1ccc(Nc2nc(-c3cc4cccc(OC)c4oc3=O)cs2)cc1	?	0%	nt
Cc1cccc(OCCCn2c(CCNC(=O)C3CCCCC3)nc3ccccc32)c1	-4%	2µM*	16µM*
CCOC(=O)c1cnc2ccc(C(=O)OC)cc2c1Nc1ccccc1CC	14%	-12%	nt
COc1ccccc1-n1c(SCC(=O)Nc2nnc(C)s2)nc2c(c1=O)SCC2	-5%	22µM*	nt
Nc1ncnc2c1ncn2[C@@H]1O[C@H](C(=O)NC2CC2)[C@H](O)[C@H]1O	9%	-5%	nt
Cc1ccc(C(=O)NCc2ccccc2)cc1NC(=O)c1nsc2ccccc12	?	-2%	nt
COc1ccc([C@H]2[C@H](C(=O)C(C)(C)C)N3N=Cc4ccccc4C3C23C(=O)OC(C)(C)OC3=O)cc1 (some centres not stated)	0%	-2%	nt
Oc1cc(O)c2c(c1)O[C@H](c1ccc(O)c(O)c1)[C@@H](O)[C@@H]2c1c(O)cc(O)c2c1O[C@@H](c1ccc(O)c(O)c1)[C@H](O)C2	-3%	-2%	nt
